These results are taken from PubChem BioAssay (NCATS).

Each structure is given as a SMILES string. Where “and” joins values, the source holds several entries; their conditions need not be identical. Identical values can stand only once. Inconclusive results are not listed. More than one record can exist for a structure, and the calls need not agree. Calls of active or inactive are those of the source. Unless noted, calls follow the shape of the dose curve; as a rule, active = well fitted curve in the direction sought with a large enough effect; inconclusive = small, poorly fitted or top-dose-only effect, or another doubt; inactive = no such curve, though single readings can be large; an effect the other way counts as inactive or inconclusive.

A short description of assay [1]: Primary qHTS for small molecule stabilizers of the endoplasmic reticulum resident proteome: Secreted ER Calcium Modulated Protein (SERCaMP) assay (AID 1508630). As to conditions: SH-SY5Y GLuc-SERCaMP (Gaussia luciferase released on ER calcium loss) secretion, thapsigargin, luminescence; series mostly up to 38.4 µM. The method in brief:
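The SH-SY5Y reporter protocol was run at 3 concentrations up to 38.3 uM (primary) or 11 concentrations (follow-up): 16 h compound, 100 nM thapsigargin for 4 h, then extracellular luciferase luminescence.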
Background: Quantitative high-throughput screening tests each substance at several concentrations.

Assay [2] can be described thus: Primary qHTS for inhibitors of nuclear receptor binding SET domain protein 2 (NSD2) in an isogenic RCH-ACV NSD2 p.E1099K mutant (9B) (AID 1645876). Also: nearly all actives have a fitted effect of over 70% in size. Also: potency is read from the fitted curve at half-maximal effect. As to conditions: RCH-ACV (leukaemia line) NSD2 E1099K (9B) viability, CellTiter-Glo, 72 h; series mostly up to 44.9 µM.
Assay [3] concerns the target Cytochrome P450 2C9 (Homo sapiens) (UniProt P11712). Nature of the assay: Cytochrome P450 family 2 subfamily C member 9 (CYP2C9) small molecule antagonists: luciferase biochemical (cell-free) qHTS assay (AID 1645842; active = well fitted curve in the direction sought with a large enough effect in the repeat runs; an effect the other way counts as inactive or inconclusive; also: nearly all actives have a fitted effect of over 55% in size; also: potency is read from the fitted curve at half-maximal effect). As to conditions: P450-Glo CYP2C9 enzyme assay, luciferin luminescence; series mostly up to 57.4 µM. The method in brief: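 P450-Glo CYP2C9 system: proluciferin substrate with enzyme in mix containing 0.4% BSA, 10 min at room temperature, then NADPH regeneration solution added and incubated 1 h at 37C. Detection reagent stopped reaction; luminescence read after 20 min as RLU.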

Assay [4] deals with Cytochrome P450 2D6 (Homo sapiens) (UniProt P10635). As to the kind of experiment: Cytochrome P450 family 2 subfamily D member 6 (CYP2D6) small molecule antagonists: luciferase biochemical (cell-free) qHTS assay (AID 1645840; active = well fitted curve in the direction sought with a large enough effect in the repeat runs; an effect the other way counts as inactive or inconclusive; also: nearly all actives have a fitted effect of over 55% in size; also: potency is read from the fitted curve at half-maximal effect). Particulars: P450-Glo CYP2D6 enzyme, luciferin luminescence, 1 h; series mostly up to 57.4 µM. In outline: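 P450-Glo CYP2D6 system: proluciferin substrate converted by enzyme to luciferin, read by luminescence proportional to activity. Enzyme-substrate mix with compound 10 min at room temperature, then NADPH regeneration 1 h before detection reagent.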
Sequence of Cytochrome P450 2D6 (Homo sapiens) (P10635 whole entry, looked up): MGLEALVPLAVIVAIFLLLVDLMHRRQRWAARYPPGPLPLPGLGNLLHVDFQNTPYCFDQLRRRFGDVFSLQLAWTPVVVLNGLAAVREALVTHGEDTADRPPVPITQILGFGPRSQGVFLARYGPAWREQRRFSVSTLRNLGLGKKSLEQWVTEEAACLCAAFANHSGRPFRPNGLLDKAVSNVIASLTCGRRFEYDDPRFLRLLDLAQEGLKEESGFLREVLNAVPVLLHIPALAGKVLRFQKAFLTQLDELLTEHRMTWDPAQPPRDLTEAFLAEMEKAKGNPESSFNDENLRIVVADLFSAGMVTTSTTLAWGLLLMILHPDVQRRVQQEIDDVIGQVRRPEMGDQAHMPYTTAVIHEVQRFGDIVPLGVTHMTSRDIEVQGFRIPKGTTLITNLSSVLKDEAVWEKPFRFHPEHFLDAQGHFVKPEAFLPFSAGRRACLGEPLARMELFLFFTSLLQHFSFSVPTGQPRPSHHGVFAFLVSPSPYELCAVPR

For assay [5], the target named is N-terminal Xaa-Pro-Lys N-methyltransferase 1 (Homo sapiens) (UniProt Q9BV86). As to the kind of experiment: Confirmatory qHTS for Inhibitors of N-terminal methyltransferase 1 (NTMT1): MTaseGlo Assay (AID 1645874). Also: nearly all actives have a fitted effect of over 65% in size. Also: potency is read from the fitted curve at half-maximal effect. Particulars: NTMT1 enzyme, MTase-Glo SAH luminescence; series mostly up to 100 µM. In outline: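 SPKRIA peptide at 1 uM was methylated by 125 nM NTMT1 using 100 uM SAM over 30 min at room temperature, following a 15 min compound preincubation. Product SAH was detected luminescently.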
Sequence of N-terminal Xaa-Pro-Lys N-methyltransferase 1 (Homo sapiens) (Q9BV86 whole entry, looked up): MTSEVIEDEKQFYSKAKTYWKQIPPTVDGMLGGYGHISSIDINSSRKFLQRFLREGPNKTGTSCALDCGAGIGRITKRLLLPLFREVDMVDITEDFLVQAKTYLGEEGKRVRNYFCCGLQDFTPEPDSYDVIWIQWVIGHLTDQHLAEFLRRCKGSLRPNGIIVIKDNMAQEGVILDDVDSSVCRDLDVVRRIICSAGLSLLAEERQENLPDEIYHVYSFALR

The target in a further assay is Papain (Carica papaya) (UniProt P00784). Nature of the assay: Primary qHTS assay for inhibitors of the protease papain (AID 1645873).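 Also: papain turnover of Z-FR-AMC read as the AMC fluorescence gain over 10 min.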 As to conditions: papain Z-FR-AMC cleavage, AMC fluorescence; series mostly up to 49.8 µM.
Sequence of Papain (Carica papaya) (P00784 whole entry, looked up): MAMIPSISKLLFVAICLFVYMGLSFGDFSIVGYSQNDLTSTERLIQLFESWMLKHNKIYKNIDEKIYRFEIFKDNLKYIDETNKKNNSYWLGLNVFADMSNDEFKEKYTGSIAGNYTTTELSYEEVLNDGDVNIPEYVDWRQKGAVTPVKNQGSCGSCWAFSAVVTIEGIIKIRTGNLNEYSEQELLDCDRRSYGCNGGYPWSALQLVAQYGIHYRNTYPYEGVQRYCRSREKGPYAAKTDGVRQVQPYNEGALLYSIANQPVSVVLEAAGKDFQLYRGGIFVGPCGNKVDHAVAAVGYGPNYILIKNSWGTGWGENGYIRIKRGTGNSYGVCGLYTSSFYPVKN
Assay [6] can be described thus: A High-Content qHTS Against Drug Library for the Identification of Small Molecules that Inhibit DYT1 Early Onset Primary Dystonia-Associated Cell Pathology (AID 1645839; calls by dose curve). Particulars: HEK293 Flp-In EGFP-delE TorsinA, punctate imaging, 48 h; series mostly up to 46.1 µM. In outline:
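Cells were seeded and left for 24 h, then dosed with compound alongside tetracycline induction of mutant EGFP-TorsinA. They were incubated for 48 h, fixed in 4% paraformaldehyde, permeabilized and imaged for mislocalization (%pathology) and cell count.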

Sequence of Cytochrome P450 2C9 (Homo sapiens) (P11712 whole entry, looked up): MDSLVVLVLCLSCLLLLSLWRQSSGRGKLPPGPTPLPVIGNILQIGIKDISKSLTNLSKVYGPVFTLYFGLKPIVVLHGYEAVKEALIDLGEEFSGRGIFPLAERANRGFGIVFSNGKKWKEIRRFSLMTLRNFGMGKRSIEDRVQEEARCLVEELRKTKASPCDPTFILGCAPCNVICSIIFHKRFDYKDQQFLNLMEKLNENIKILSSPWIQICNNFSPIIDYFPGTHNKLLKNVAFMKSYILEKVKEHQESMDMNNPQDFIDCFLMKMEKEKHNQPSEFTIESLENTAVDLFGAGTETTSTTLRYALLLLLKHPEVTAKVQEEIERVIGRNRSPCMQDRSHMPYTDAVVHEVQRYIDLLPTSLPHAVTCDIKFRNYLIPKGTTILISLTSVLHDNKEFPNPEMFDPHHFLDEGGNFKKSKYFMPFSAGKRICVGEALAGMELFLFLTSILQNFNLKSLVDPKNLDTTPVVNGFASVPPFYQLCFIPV

`CN1CCN(CCOc2cc(OC3CCOCC3)c3c(Nc4c(Cl)ccc5c4OCO5)ncnc3c2)CC1`: the Potency entry in assay [1] is “inactive”. Moreover, in assay [2], the Potency was 3.25 µM (active) and 2.63 µM (active).
In the case of `O=C(CCN1CCN(C(=O)OCc2cc(Cl)cc(Cl)c2)CC1)c1ccc2[nH]c(=O)oc2c1`, the Potency result in assay [1] is “inactive”. The Potency in assay [2] was 18.6 µM (active).
As for `C[C@H](NC(=O)c1sccc1OCc1ccc(Cl)cc1)c1ccccc1`, the Potency entry in assay [1] is “inactive”. Besides, in assay [3], the Potency was 0.952 µM (active).
Regarding `NC1CCC(Nc2nc(Nc3ccc(C(=O)N4CCCCC4)cc3)c3ncn(-c4cccc(F)c4)c3n2)CC1` (centres undefined), in assay [1], the Potency result is “inactive”. The Potency in assay [2] was 1.84 µM (active).
`O=c1c(O)c(-c2ccc(O)cc2)oc2cc(O)cc(O)c12`: the Potency entry in assay [1] was “inactive”. Moreover, the Potency in assay [2] is 23.5 µM (active).
For `Cc1ccn(-c2ccc(-c3ncco3)cc2)c(=O)c1-c1ccc2nc(N)ncc2c1`, in assay [1], the Potency entry is “inactive”. Moreover, the Potency in assay [4] is 16.9 µM (active); in assay [2], 5.9 µM (active).
`COc1cc(Nc2ncc(F)c(Nc3ccc4c(n3)NC(=O)C(C)(C)O4)n2)cc(OC)c1OC`: the Potency entry in assay [1] and in assay [5] was “inactive” in each case. In addition, in assay [2], the Potency was 817 nM (active) and 4.61 µM (active).
In the case of `CC1(C)CCC(CN2CCN(c3ccc(C(=O)NS(=O)(=O)c4ccc(NCC5CCOCC5)c([N+](=O)[O-])c4)c(Oc4cnc5[nH]ccc5c4)c3)CC2)=C(c2ccc(Cl)cc2)C1`, the Potency result in assay [1] was “inactive”. Also, the Potency in assay [2] was 11.2 µM (active) and inactive.
As for `COC1CCC(N(C(=O)C2CCC(C)CC2)c2cc(C3=CCCCC3)sc2C(=O)O)CC1` (centres undefined), the Potency entry in assay [1], in assay [4] and in assay [2] was “inactive” each time.
In the case of `Cn1c(N2CCCCS2(=O)=O)nc(C(=O)NCc2ccc(F)cc2)c(O)c1=O`, the Potency entry in assay [1], in assay [4] and in assay [2] was “inactive” each time.
On to `COc1cc(NC(=O)c2ccc(-c3ccc(Cl)cc3)o2)cc(OC)c1`, for which the Potency result in assay [1] and in assay [2] was “inactive” each time. Moreover, the Potency in assay [3] was 8.49 µM (active).
As to `COc1ncc(-c2ccc3nccc(-c4ccnnc4)c3c2)cc1NS(=O)(=O)c1ccc(F)cc1F`, in assay [1], the Potency entry was “inactive”. For the same compound, in assay [2], the Potency was 1.3 nM (active) and 8.3 nM (active).
Consider `CO[C@H]1C(=O)[C@]2(C)[C@@H](OC)C[C@H]3OC[C@@]3(OC(C)=O)[C@H]2[C@H](OC(=O)c2ccccc2)[C@]2(O)C[C@H](OC(=O)[C@H](O)[C@@H](NC(=O)OC(C)(C)C)c3ccccc3)C(C)=C1C2(C)C`, for which the Potency entry in assay [1] is “inactive”. Also, the Potency in assay [2] was 0.003 µM (active).
Turning to `COc1ccc(-c2nc(N3CCOCC3)c3sc(CN(C)c4ncc(C(=O)NO)cn4)cc3n2)cn1`, the Potency result in assay [1] was “inactive”. Moreover, the Potency in assay [2] was 7.3 nM (active) and 29.5 nM (active).
Take `CN(C)Cc1ccc(-c2nc3cccc4c3n2CCNC4=O)cc1`: the Potency result in assay [1] was “inactive”. In addition, the Potency in assay [2] is 11.8 µM (active).
As for `COc1cc2c(cc1OC)CN(CCc1ccc(NC(=O)c3cc(OC)c(OC)cc3NC(=O)c3cnc4ccccc4c3)cc1)CC2`, the Potency entry in assay [1], in assay [3] and in assay [2] was “inactive” each time.
In the case of `Cc1ccccc1C(C(=O)NC1CCCCC1)N(C(=O)Cn1ccnc1C)c1cccc(F)c1` (centres undefined), the Potency result in assay [1] and in assay [2] was “inactive” each time.
Take `O=C1C[C@@H](c2ccc(O)cc2)Oc2cc(O)cc(O)c21`: the Potency entry in assay [1] and in assay [2] was “inactive” each time.
Consider `O=C(Nc1c(Cl)cncc1Cl)c1ccc(OC(F)F)c(OCC2CC2)c1`, for which the Potency entry in assay [1] and in assay [2] was “inactive” throughout.
Regarding `Cc1ccc(C(=O)Nc2cccc(C(F)(F)F)c2)cc1Nc1nc(-c2cccnc2)nc2c1cnn2C`, the Potency result in assay [1] and in assay [2] was “inactive” each time.
`COC[C@@H](c1ccc(C(F)(F)F)cc1)N1CCN(C2(C)CCN(C(=O)c3c(C)ncnc3C)CC2)C[C@H]1C`: the Potency result in assay [1] and in assay [3] was “inactive” in each case.
Consider `N[C@H](CSC(c1ccccc1)(c1ccccc1)c1ccccc1)C(=O)O`, for which the Potency entry in assay [1] and in assay [2] was “inactive” throughout.
With `NC(=O)c1cnc(-c2ccc(C3(N)CCC3)cc2)c(-c2ccccc2)c1`, the Potency entry in assay [1] is “inactive”. In assay [2], the Potency was 2.95 µM (active) and 459 nM (active).
On to `CC1(C)CCC2=C(O1)c1ccccc1C(=O)C2=O`, for which the Potency entry in assay [1] is “inactive”. The compound was classed as inactive in the assay with Papain (Carica papaya). Besides, in assay [2], the Potency was 13.2 µM (active).
For the compound `O=C(O)c1c(Cl)c(Cl)c(Cl)c(Cl)c1-c1c2cc(I)c(=O)c(I)c-2oc2c(I)c(O)c(I)cc12`, the Potency in assay [4] is 4.25 µM (active); in assay [3], 10.7 µM (active); in assay [5] it was 9.55 µM (active).
Turning to `O=C(O)c1cc(O)c2c(c1)C(=O)c1cccc(O)c1C2=O`, the Potency entry in assay [1] and in assay [2] was “inactive” throughout.
In the case of `CCCCCN(C)CCC(O)(P(=O)(O)O)P(=O)(O)O`, in assay [1], the Potency entry is “inactive”. In addition, the outcome in assay [2] is “inactive [at 4.96 µM]”.
In the case of `CC(C(=O)O)c1ccc(-c2ccccc2)c(F)c1` (centres undefined), the Potency entry in assay [1] and in assay [2] was “inactive” each time.
Take `CCn1cc(C(=O)O)c(=O)c2ccc(C)nc21`: the Potency entry in assay [6] and in assay [4] was “inactive” throughout. Moreover, the compound was classed as inactive with Papain (Carica papaya).
Consider `COc1ccc2cccc(CCNC(C)=O)c2c1`, for which the Potency entry in assay [6] and in assay [2] was “inactive” in each case.
